# Assay results published in PubChem BioAssay (NCI).
# Compounds without any hit were thinned out: in the full panel of roughly 79,000, 15% have a hit. Values without a mark were called inactive. Activity calls are given as the source filed them. Cut-off read from the data, not from the text of the source: active = growth inhibition above about 70%; inactive = the rest.
# Legend:
# [1] = NCI Yeast Anticancer Drug Screen. Data for the rad50 strain (AID 155);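 note: 0% = growth of vehicle-only cultures of the same strain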; settings: S. cerevisiae rad50 strain growth inhibition; at 50.0 µM; stronger effect = higher value
# Outline: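 Yeast carrying a defined DNA repair defect were exposed to test compounds, and growth was compared with vehicle-treated controls to give percent inhibition.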
# [2] = NCI Yeast Anticancer Drug Screen. Data for the mec2-1 strain (AID 157); settings: S. cerevisiae mec2-1 strain, at 50.0 µM, stronger effect = higher value
# Outline: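 Mutant yeast (mec2-1) grown with compound; growth inhibition relative to vehicle control reported.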
# [3] = NCI Yeast Anticancer Drug Screen. Data for the sgs1 mgt1 strain (AID 161);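 note: 0% = growth of cultures given vehicle only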; settings: S. cerevisiae sgs1 mgt1 strain, at 50.0 µM, stronger effect = higher value
# Outline: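 This yeast growth screen uses a strain with defined DNA-repair lesions; compound-treated growth is compared with vehicle-treated growth.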
# [4] = NCI Yeast Anticancer Drug Screen. Data for the cln2 rad14 strain (AID 165);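 note: 0% = growth equal to vehicle treated cultures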; settings: S. cerevisiae cln2 rad14 strain, at 50.0 µM, stronger effect = higher value
# Outline: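 Readout is yeast growth inhibition versus vehicle-treated controls, using a strain with cln2 and rad14 alterations exposed to compound.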
# [5] = NCI Yeast Anticancer Drug Screen. Data for the bub3 strain (AID 167); settings: S. cerevisiae bub3 mutant strain, at 50.0 µM, stronger effect = higher value
# Outline: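 Compounds were applied to a genetically altered yeast strain carrying a cell-cycle control defect. Growth inhibition was scored against vehicle-treated controls.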
# [6] = NCI Yeast Anticancer Drug Screen. Data for the mlh1 rad18 strain (AID 175); settings: S. cerevisiae mlh1 rad18 strain growth inhibition; at 50.0 µM; stronger effect = higher value
# Outline: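 Genetically defined yeast (DNA repair-deficient) exposed to compounds; growth inhibition determined relative to vehicle.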
SMILES,growth inhibition [1],growth inhibition [2],growth inhibition [3],growth inhibition [4],growth inhibition [5],growth inhibition [6]
O=C(O)/C=C/C(=O)Nc1cccc2c1Cc1ccccc1-2,-7.2%,9%,20.9%,-29.5%,-4.3%,19.9%
[CH3][Ge]([Cl])([c]1ccccc1)[c]1cccc2ccccc12 (stereo not given),25.2%,12.4%,10.8%,10.2%,-0.15%,7.5%
COc1ccc(NC(=O)C(=O)Cc2ccc([N+](=O)[O-])c([N+](=O)[O-])c2CC(=O)C(=O)Nc2ccc(OC)cc2OC)c(OC)c1,0.35%,-36.1%,-44%,17.8%,6.15%,8.05%
COc1cc2cc3c4ccc(OC)c(OC)c4cc[n+]3c(C)c2cc1OC (tested in a mixture with another compound),98.1% (active),97.7% (active),98.8% (active),98.4% (active),98.2% (active),98% (active)
Nc1c[nH]c(=S)s1,36.9%,18.8%,54.7%,0.9%,39.6%,51.2%
Cc1c(C(=O)O)c2cc3ccccc3cc2c(=O)n1C,-22.1%,-34.6%,-10.1%,-40.6%,-23.9%,-35%
Cc1ccccc1C(=O)c1cc(O)ccc1O,-11.2%,-10.1%,-1.25%,-8%,-16.3%,-5.2%
CC(=O)OCC(OC(C)=O)C(OC1OC(COC(C)=O)C(OC(C)=O)C(OC(C)=O)C1OC(C)=O)C(OC(C)=O)C(C=O)OC(C)=O (stereo not given),-0.2%,10.8%,9.75%,-5.75%,-3.8%,-7.95%
O=C(CCS(=O)(=O)CCC(=O)c1cccs1)c1cccs1,4.2%,10.3%,1.9%,-4.15%,-3.55%,15.6%
Nc1cc(=O)n(-c2ccccc2)nc1Cl,2.05%,4.4%,-2.25%,-18.6%,3.1%,0.2%
Nc1nc2c(c(-c3ccc(Cl)cc3)n1)CN(c1ccc(Br)cc1)C2=O,40.5%,0.8%,-4.85%,12.7%,-3.1%,11.9%
CC(C)(CO)[C@@H](O)C(=O)NCCC(=O)O,-27.5%,-45.9%,-10.2%,15.4%,-27%,-23.9%
Cc1nc(N(C)C)oc(=O)c1Cc1ccccc1,-0.9%,18.6%,17.4%,-8.8%,20.6%,6.2%
FC(F)C(F)(F)N1c2ccccc2Sc2ccccc21,27.6%,-6.2%,19.9%,6.9%,27.1%,60.1%
COc1cc(NCCN=C(N)NC#N)c2ncccc2c1,0.95%,4.75%,-0.7%,-18.4%,-15.4%,2.6%
CCOC(=O)c1cc(C)[nH]n1,-37.9%,-26.1%,-6.75%,-11.7%,-26.9%,2.15%
Nc1nc(Cl)cc(Nc2ccc3c(c2)CCC3)n1,15.2%,6.8%,26.5%,19.1%,23.6%,-20.4%
OCC1CC=CCC1 (stereo not given),2.35%,-22.1%,-4.35%,16%,-27.1%,11.6%
CC1C2CC(CC(=O)N2)C1(C)C (stereo not given),15.6%,21.6%,21.7%,15.1%,11.2%,13.6%
O=C(/C=C/c1ccccc1Cl)c1ccc(Cl)c(Cl)c1,28.7%,0.2%,2.1%,12%,15.4%,29.4%

SMILES,growth inhibition [1],growth inhibition [2],growth inhibition [3],growth inhibition [4],growth inhibition [5],growth inhibition [6]
O=C(O)C1CC(Br)C(Br)CC1C(=O)Nc1cccc2ccccc12 (stereo not given),11.8%,6.45%,2.85%,-39.3%,1.3%,32.1%
O=C(NCO)NCOCn1c(=O)n(CO)c(=O)n(CO)c1=O,5.05%,-22.6%,-2.5%,29.9%,9.7%,-15.9%
N#Cc1ccc(OC(=O)Nc2cccc(Cl)c2Cl)cc1,-3.7%,-25.4%,2.95%,15.7%,0.55%,-9.45%
Oc1ccccc1C1N=NC2=C(CCCC2)N1O (stereo not given),-12.9%,-26.4%,-2.5%,-12.1%,21.9%,-7.15%
CC(=O)NCCNC(=O)c1ccc(C)c(OCc2ccccc2)c1[N+](=O)[O-],7%,11.7%,-1%,-26.2%,-1.6%,4.45%
CC1=C(CCCO)/C(=N\O)CCC1,3.75%,-1.75%,-3%,-30.4%,17.5%,-28%
Nc1ncnc2scnc12,14.4%,-0.55%,-8.5%,0.9%,-3.25%,1.65%
CCN1CCC(O)(c2ccc(Oc3ccc(F)cc3)cc2)C(C(=O)c2ccc(Oc3ccc(F)cc3)cc2)C1 (stereo not given),20.1%,2.9%,14.6%,5.95%,5.65%,29.9%
NC(=S)N/N=C/c1ccc(F)cn1,22.9%,58.4%,-1.5%,-63.9%,-5.4%,11.9%
N#C/C(=C1\SC(N=Nc2ccc(Cl)cc2)C(=O)N1c1ccccc1)c1nc2ccccc2[nH]1 (stereo not given),6.6%,6.05%,6.75%,-40.9%,3.05%,-5.05%
CC(=O)NNc1nc(C)c(C(=O)/C=C/c2ccc(Cl)cc2)s1,44.2%,12.7%,21.7%,27.4%,19%,30.2%
COc1ccc(/C=C2\CCCC3=C2NC(=S)NC3c2ccc(OC)cc2)cc1 (stereo not given),24.8%,21.4%,-6.35%,5.9%,-1.95%,-37.4%
COC1OCCCO1,-12.6%,11.6%,-6.45%,-6.75%,-0.1%,-12.5%
CC1=C(C)C(=O)c2c(OC(=O)c3ccccc3)ccc(OC(=O)c3ccccc3)c2C1=O,-18.8%,7.7%,19.3%,-18.7%,-1.2%,-13.8%
N#C/C=C\c1ccc(Cl)cc1,2.6%,-4.5%,-30.4%,-10.8%,-11.8%,-3.05%
Nc1c(-c2ccccc2[N+](=O)[O-])nc2ccccn12,-16.1%,-43.5%,-49.3%,-2.15%,-19.2%,-21.1%
O=C(NCCCl)Oc1ccccc1,6.85%,-15.5%,-7.95%,-0.1%,-4.9%,-9.1%
CC(=O)CC(=O)CCCCC(=O)O,-0.15%,-11.1%,-6.55%,-22.6%,-5.6%,4.8%
CSc1nc(-c2ccccc2)c2c(n1)-c1ccccc1CC2,-4.95%,-6.1%,3.05%,-2.4%,17.9%,-2.35%
COC(=O)[C@@]12CN(C)[C@@H](C(C)(C)C)N1C(=O)OC2c1ccccc1 (stereo not given in full),24.4%,-25.4%,-23.1%,-1.8%,36.6%,-8.35%
